# Data taken from PubChem BioAssay (EPA / NIEHS).
# Results filed as inconclusive are left out. The source made the active and inactive calls. How the source made its calls, unless noted: active means hit-call score of the fitted dose curve at least 0.9, where 1 is the maximum; inactive means score below 0.9.
# Key:
# [1] = read-out: Interleukin-8 (IL8), CXCL8 (gene 3576); assay: BSK_3C_IL8: BioMAP Diversity Plus: 3C Assay for Interleukin-8 (IL8) Biomarker Activity (AID 2283020); details: primary human endothelial cells (HUVEC); actives raise or lower the signal
# Procedure, shortened: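 Endothelial primary cells of human umbilical vein origin are dosed with chemical; after 24 h the IL-8 biomarker is measured by ELISA, and concentration–response is fitted in both directions versus DMSO.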
# [2] = read-out: Monokine induced gamma interferon (MIG), CXCL9 (gene 4283); assay: BSK_3C_MIG: BioMAP Diversity Plus: 3C Assay for Monokine induced gamma interferon (MIG) Biomarker Activity (AID 2283021); details: primary human endothelial cells (HUVEC); actives raise or lower the signal
# Procedure, shortened: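 Endothelial primary cells (human umbilical vein) are dosed with test chemical in the 3C system. MIG levels are measured by ELISA at 24 h and fitted in both directions relative to DMSO.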
# [3] = BSK_3C_SRB: Viability Assessment in the BioMAP Diversity Plus: 3C Assay (AID 2283023); details: primary human endothelial cells (HUVEC);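 further: fitted both ways against DMSO so a hit may be signal rise or drop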
# Procedure, shortened: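 Primary human umbilical vein endothelial cells in the 3C system were read 24 h after compound dosing. Total protein was stained with 0.1% sulforhodamine B after 10% TCA fixation and read at 560 nm, with bidirectional fitting against DMSO as baseline.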
# [4] = BSK_3C_Vis: BioMAP Diversity Plus: 3C Assay for Morphology Visualization (AID 2283025); details: primary human endothelial cells (HUVEC);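 further: fitted both ways so gain or loss versus DMSO counts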
# Procedure, shortened: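 Morphology read by light microscopy serves as a background control for the multiplexed 3C assay in human umbilical vein endothelial cells, taken 24 h after dosing, with DMSO as the negative control and bidirectional curve fitting.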
# [5] = BSK_4H_SRB: Viability Assessment in the BioMAP Diversity Plus: 4H Assay (AID 2283027); details: primary human endothelial cells (HUVEC);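 further: cells exposed to compound for 24 h before staining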;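 on AC50: curves fitted both ways versus DMSO so AC50 may be loss or gain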
# Procedure, shortened: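 HUVEC, 24 h post-dose; 10% TCA fix, 0.1% SRB stain, A560 nm. Total protein = overt cytotoxicity, parallel to biomarker read. Bidirectional fit vs DMSO baseline.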
# [6] = BSK_BE3C_SRB: Viability Assessment in the BioMAP Diversity Plus: BE3C Assay (AID 2283028); details: primary human bronchial epithelial cells
# Procedure, shortened: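 Human primary bronchial epithelial cells were exposed to test chemicals for 24 h. Total protein in parallel cultures was then measured by staining with 0.1% sulforhodamine B after 10% TCA fixation, with absorbance read at 560 nm. Activity was fitted bidirectionally against DMSO.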
# [7] = read-out: Thrombomodulin, THBD (gene 7056); assay: BSK_3C_Thrombomodulin: BioMAP Diversity Plus: 3C Assay for Thrombomodulin Biomarker Activity (AID 2283029); details: primary human endothelial cells (HUVEC); actives raise or lower the signal
# Procedure, shortened: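 Endothelial cells from umbilical vein are dosed with test chemical and incubated 24 h. Thrombomodulin is then quantified by ELISA, with DMSO serving as negative control and activity baseline.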
# [8] = read-out: Urokinase-type plasminogen activator receptor (uPAR), PLAUR (gene 5329); assay: BSK_4H_uPAR: BioMAP Diversity Plus: 4H Assay for Urokinase-type plasminogen activator receptor (uPAR) Biomarker Activity (AID 2283030); details: primary human endothelial cells (HUVEC); actives raise or lower the signal
# Procedure, shortened: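 Primary human umbilical vein endothelial cells were exposed to chemical for 24 h before cell-surface uPAR was quantified by ELISA. Activity was fitted bidirectionally against the DMSO negative control baseline.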
# [9] = read-out: Vascular endothelial growth factor receptor 2 (Homo sapiens) (UniProt P35968); assay: BSK_4H_VEGFRII: BioMAP Diversity Plus: 4H Assay for Vascular endothelial growth factor receptor 2 (VEGFR2) Biomarker Activity (AID 2283031); details: primary human endothelial cells (HUVEC); actives raise or lower the signal
# Procedure, shortened: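 Primary human umbilical vein endothelial cells in the BioMAP 4H system were dosed with test chemical, and 24 h later VEGFRII was measured by ELISA. Activity was fitted bidirectionally against DMSO as negative control and baseline.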
# [10] = read-out: Human Leukocyte Antigen - DR isotype (HLADR), HLA-DRA (gene 3122); assay: BSK_BE3C_HLADR: BioMAP Diversity Plus: BE3C Assay for Human Leukocyte Antigen - DR isotype (HLADR) Biomarker Activity (AID 2283032); details: primary human bronchial epithelial cells; actives raise or lower the signal
# Procedure, shortened: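 Chemicals are dosed onto BE3C bronchial epithelial cultures of human origin and left 24 h. HLA-DR is then measured by ELISA, and the endpoint is fitted in both directions using DMSO as the activity baseline.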
# [11] = read-out: Vascular cell adhesion molecule 1 (VCAM1), VCAM1 (gene 7412); assay: BSK_4H_VCAM1: BioMAP Diversity Plus: 4H Assay for Vascular cell adhesion molecule 1 (VCAM1) Biomarker Activity (AID 2283033); details: primary human endothelial cells (HUVEC); actives raise or lower the signal;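 on outcome: cell-surface VCAM-1 protein measured by ELISA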
# Procedure, shortened: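 Chemicals are added to primary human umbilical vein endothelial cells. After 24 h, VCAM-1 levels are measured by ELISA. Values come from bidirectional fitting referenced to DMSO.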
# [12] = read-out: Interferon-gamma inducible Protein 10 (IP10), CXCL10 (gene 3627); assay: BSK_BE3C_IP10: BioMAP Diversity Plus: BE3C Assay for Interferon-gamma inducible Protein 10 (IP10) Biomarker Activity (AID 2283034); details: primary human bronchial epithelial cells; actives raise or lower the signal
# Procedure, shortened: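 IP-10 quantified by ELISA serves as the endpoint. Cells: primary human bronchial epithelium, read 24 h after compound addition. Activity is derived by bidirectional fitting with DMSO as negative control.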
# [13] = read-out: Transforming growth factor beta 1 (TGFb1), TGFB1 (gene 7040); assay: BSK_BE3C_TGFb1: BioMAP Diversity Plus: BE3C Assay for Transforming growth factor beta 1 (TGFb1) Biomarker Activity (AID 2283036;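 further: TGF-b1 protein level measured by ELISA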); details: primary human bronchial epithelial cells; actives raise or lower the signal
# Procedure, shortened: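 Bronchial epithelial primary cells are treated with test chemical, then TGF-b1 is quantified by ELISA after 24 hours. Values derive from bidirectional fitting against DMSO, with cytotoxicity checked by SRB staining in parallel cultures.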
# [14] = read-out: Plasminogen activator inhibitor-1 (PAI1), SERPINE1 (gene 5054); assay: BSK_BE3C_PAI1: BioMAP Diversity Plus: BE3C Assay for Plasminogen activator inhibitor-1 (PAI1) Biomarker Activity (AID 2283037); details: primary human bronchial epithelial cells; actives raise or lower the signal
# Procedure, shortened: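 Values derive from bidirectional fitting against DMSO baseline of PAI-1 levels, measured by ELISA in human bronchial epithelial cells 24 h after compound addition.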
# [15] = read-out: Urokinase-type plasminogen activator receptor (uPAR), PLAUR (gene 5329); assay: BSK_BE3C_uPAR: BioMAP Diversity Plus: BE3C Assay for Urokinase-type plasminogen activator receptor (uPAR) Biomarker Activity (AID 2283039); details: primary human bronchial epithelial cells; actives raise or lower the signal;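 further: uPAR protein level measured by ELISA on the cells; cells exposed to compound for one day before measurement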
# Procedure, shortened: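 Steps: dose human primary bronchial epithelial cells, incubate 24 h, measure uPAR by ELISA, then fit gain- or loss-of-signal response bidirectionally relative to DMSO.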
# [16] = read-out: Pselectin, SELP (gene 6403); assay: BSK_4H_Pselectin: BioMAP Diversity Plus: 4H Assay for Pselectin Biomarker Activity (AID 2283026); details: primary human endothelial cells (HUVEC); actives raise or lower the signal
# Procedure, shortened: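 Endothelial primary cells (human umbilical vein) are dosed, incubated 24 h, and assayed for surface P-selectin by ELISA; responses in either direction are fitted relative to the DMSO negative control.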
# [17] = molecular target: human Vitamin D Receptor (VDR), VDR (gene 7421) (UniProt P11473); assay: ATG_VDR_TRANS: Attagene TRANS-FACTORIAL HepG2 Assay for human Vitamin D Receptor (VDR) (AID 2283022; active means hit-call score of the fitted dose curve at least 0.9, where 1 is the maximum)
# Sequence of human Vitamin D Receptor (VDR), VDR (gene 7421) (P11473 whole entry, looked up, the tested form may be a part): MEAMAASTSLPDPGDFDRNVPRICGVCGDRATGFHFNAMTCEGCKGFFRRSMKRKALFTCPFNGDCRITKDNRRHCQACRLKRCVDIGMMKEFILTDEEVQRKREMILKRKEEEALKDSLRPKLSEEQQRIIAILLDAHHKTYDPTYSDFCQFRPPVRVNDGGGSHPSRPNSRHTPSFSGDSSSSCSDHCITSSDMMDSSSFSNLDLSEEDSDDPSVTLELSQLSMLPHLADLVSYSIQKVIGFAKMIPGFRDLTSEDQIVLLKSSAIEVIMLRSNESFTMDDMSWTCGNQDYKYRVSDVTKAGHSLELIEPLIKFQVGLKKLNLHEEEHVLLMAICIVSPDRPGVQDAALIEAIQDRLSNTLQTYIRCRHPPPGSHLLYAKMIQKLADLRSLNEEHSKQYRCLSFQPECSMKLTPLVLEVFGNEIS
# Procedure, shortened: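 HepG2 cells were transiently transfected with multiple GAL4-UAS reporter units, so signal reflects exogenous chimeric receptor-Gal4 activity. After 24 h compound exposure, reporter mRNA was measured by RT-PCR, fluorescent labelling and capillary electrophoresis, fitted for gain of signal versus DMSO.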
# [18] = read-out: Monokine induced gamma interferon (MIG), CXCL9 (gene 4283); assay: BSK_BE3C_MIG: BioMAP Diversity Plus: BE3C Assay for Monokine induced gamma interferon (MIG) Biomarker Activity (AID 2283035); details: primary human bronchial epithelial cells; actives raise or lower the signal;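 further: MIG protein measured by ELISA in BE3C cultures after 24 h of dosing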
# Procedure, shortened: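 Dose cells (human primary bronchial epithelial), incubate 24 h, quantify MIG by ELISA, then fit concentration–response in both directions relative to DMSO control.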
smiles,measurement,setting,value
NC(=O)c1c(Cl)cccc1Cl,outcome,[1],inactive
same,outcome,[2],inactive
same,outcome,[3],inactive
same,outcome,[4],inactive
same,outcome,[5],inactive
same,outcome,[6],inactive
same,outcome,[7],inactive
same,outcome,[8],inactive
same,outcome,[9],inactive
same,outcome,[10],inactive
same,outcome,[11],inactive
same,outcome,[12],inactive
same,outcome,[13],inactive
same,outcome,[14],inactive
same,outcome,[15],inactive
CC=CC(=O)C1=C(C)C=CCC1(C)C,outcome,[1],inactive
same,outcome,[2],inactive
same,outcome,[3],inactive
same,outcome,[4],inactive
same,outcome,[16],inactive
same,outcome,[5],inactive
same,outcome,[6],inactive
same,outcome,[7],inactive
same,outcome,[8],inactive
same,outcome,[9],inactive
same,outcome,[10],inactive
same,outcome,[11],inactive
same,outcome,[12],inactive
same,outcome,[13],inactive
same,outcome,[14],inactive
same,outcome,[15],inactive
CCn1cc(C(=O)O)c(=O)c2ccc(C)nc21,outcome,[1],inactive
same,outcome,[2],inactive
same,outcome,[17],inactive
same,outcome,[3],inactive
same,outcome,[5],inactive
same,outcome,[6],inactive
same,outcome,[7],inactive
same,outcome,[8],inactive
same,outcome,[9],inactive
same,outcome,[10],inactive
same,outcome,[11],inactive
same,outcome,[12],inactive
same,outcome,[14],inactive
same,outcome,[15],inactive
CCCCCCCCCCCCS,AC50,[1],20 µM (active)
same,outcome,[2],inactive
same,AC50,[3],26.5 µM (active)
same,AC50,[4],20 µM (active)
same,AC50,[5],29.6 µM (active)
same,outcome,[6],inactive
same,outcome,[7],inactive
same,outcome,[8],inactive
same,outcome,[9],inactive
same,AC50,[10],20 µM (active)
same,AC50,[11],11.2 µM (active)
same,AC50,[12],20 µM (active)
same,outcome,[13],inactive
same,outcome,[14],inactive
same,outcome,[15],inactive
CC(=O)c1cccnc1,outcome,[17],inactive
CCCCCCCCCO,outcome,[17],inactive
c1coc(CNc2ncnc3nc[nH]c23)c1,outcome,[17],inactive
NC(=O)c1cnccn1,outcome,[17],inactive
CCCO[Si](OCCC)(OCCC)OCCC,outcome,[1],inactive
same,outcome,[2],inactive
same,outcome,[3],inactive
same,outcome,[5],inactive
same,outcome,[6],inactive
same,outcome,[7],inactive
same,outcome,[8],inactive
same,outcome,[9],inactive
same,outcome,[10],inactive
same,outcome,[11],inactive
same,outcome,[12],inactive
same,outcome,[18],inactive
same,outcome,[14],inactive
same,outcome,[15],inactive
CCOC(=O)COC(=O)c1ccccc1C(=O)OCC,outcome,[17],inactive
C=C(F)C(=O)OC(C(F)(F)F)C(F)(F)F,outcome,[1],inactive
same,outcome,[2],inactive
same,outcome,[3],inactive
same,outcome,[5],inactive
same,outcome,[6],inactive
same,outcome,[7],inactive
same,outcome,[8],inactive
same,outcome,[9],inactive
same,outcome,[10],inactive
same,outcome,[11],inactive
same,outcome,[12],inactive
same,outcome,[18],inactive
same,outcome,[14],inactive
same,outcome,[15],inactive
